Here are results for five compounds from PubChem BioAssay.

Assay [1] can be described thus: yeast TOR pathway RPL19A-GFP modulators, primary screen, cell-based, S. cerevisiae, multiplex flow cytometry (AID 1862; in the data active = percent of DMSO control GFP below about 86%;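 note: lower values mimic rapamycin by blocking the RPL19A rise seen in DMSO cells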). The note with it: S. cerevisiae RPL19A-GFP strain, flow cytometry fluorescence, 3 h; at 10 µM; stronger effect = lower value. Background: In flow cytometry, cells or beads pass a laser one at a time.
Assay [2] can be described thus: modulators of MEP2-GFP levels in yeast, primary screen, S. cerevisiae, multiplex flow cytometry (AID 1867;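 active = GFP response, as percent of the DMSO control, above the screen-wide mean plus 3 SD, about 139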;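 note: median GFP channel fluorescence of barcode-gated MEP2-GFP cells measured by flow cytometry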). The note with it: S. cerevisiae MEP2-GFP strain, 3 h, at 10 µM, stronger effect = higher value, 100% means same as DMSO wells.
Assay [3] can be described thus: modulators of CIT2-GFP expression in yeast, primary screen, S. cerevisiae, GFP fusion, multiplex flow cytometry (AID 1870;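 active = percent response above a set limit, the screen-wide mean plus 3 SD, cut at about 130% in these data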;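 note: barcoded CIT2-GFP strain pooled with four other GFP strains with rapamycin as positive control; median GFP fluorescence per well over plate mean of DMSO wells so 100% = DMSO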). The note with it: 3 h, at 10 µM, stronger effect = higher value.
Assay [4] can be described thus: modulators of LAP4-GFP expression in yeast, primary screen, S. cerevisiae, multiplex flow cytometry (AID 1873;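 active = GFP signal, as percent of the solvent control, above the screen mean plus 3 SD, about 149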). The note with it: 3 h, at 10 µM, stronger effect = higher value.
Assay [5] in a line: modulators of AGP1-GFP expression in yeast TOR pathway, primary screen, cell-based, multiplex flow cytometry, S. cerevisiae (AID 1887;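 active = GFP signal above the screen-wide mean plus 3 SD, that is over about 124.5% of the solvent control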;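 note: AGP1-GFP fusion strain of S. cerevisiae within a five-strain barcoded multiplex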). The note with it: 3 h, at 10 µM, stronger effect = higher value.
Assay [6] in a line: inhibitors of CD8+ T cell-vesicle binding, pilot screen, LFA-1/ICAM-1 modulator project, MLPCN validation set, flow cytometry (AID 2523;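 active = response below a set limit, under 55% cells CD8-positive and vesicle-bound, and CD8 cells' 90th-percentile brightness under 279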;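 for vesicle binding response: mean PE anti-B7-1 fluorescence of CD8+ cells relative to row control; 100% = QL9-loaded vesicles with DMSO vehicle in the same plate row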). The note with it: 2C mouse CD8+ T cells, at 7 µM, stronger effect = lower value; double positive events: measured here: CD8+/vesicle+ event percentage.
Assay [7] has as its target Integrin beta-1 (Homo sapiens) + Integrin alpha-4 (Homo sapiens) (UniProt P13612+P05556). Briefly: inhibition of HUTS-21 binding to VLA-4, pilot screen, VLA-4 allosteric modulator project, U937 cells, HUTS-21 mAb, flow cytometry, validation set (AID 2674;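 active = inhibition above 50%, about 3 SD of the validation set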;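 note: antibody binding induced by the VLA-4 ligand LDV present at three times its Kd; 0% = LDV ligand with antibody and no compound and 100% = antibody without LDV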). The note with it: HUTS-21 LIBS mAb binding, at 6.7 µM, stronger effect = higher value, binding induced by LDV ligand.
Assay [8] is described as follows: superoxide lowering in aged yeast cells, pilot screen, validation compound set (AID 2706;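 active = superoxide response below 65% of plate, a cut near 3 SD across the whole screen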;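 note: yeast exposed to compound for one week at 30 degrees C before staining; 100% = mean of all compound wells on the same plate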). The note with it: S. cerevisiae aging, superoxide DHE fluorescence; at 10 µM; stronger effect = lower value.
Assay [9] has as its target Beta-adrenergic receptor kinase 1 (Homo sapiens) (UniProt P25098). Briefly: GRK2 binders displacing RNA aptamer, biochemical, validation, human GRK2, bead flow cytometry (AID 488806;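 active = aptamer binding inhibition above 30%, about 3 SD of noise from non-fluorescent compounds; inactive = inhibition at or below 30%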). The note with it: bead-bound GRK2, FAM-aptamer displacement, at 10 µM, stronger effect = higher value.
For assay [10], the target named is Beta-2 adrenergic receptor (Homo sapiens) (UniProt P07550). Briefly: beta2AR agonists driving receptor internalization, pilot screen, cell-based, FAP fluorogen, flow cytometry, validation set (AID 504459;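 active = percent response above 42, roughly 3 SD of non-fluorescent test compounds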;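 note: agonist-driven loss of surface beta2AR via internalization measured by FAP dye flow cytometry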). The note with it: Am2.2-beta2AR cells, FAP surface receptor flow cytometry; at 10 µM; stronger effect = higher value.
The target of assay [11] is AP-2 complex subunit beta (Homo sapiens) (UniProt P63010). Briefly: inhibitors of arrestin peptide binding to AP2, pilot screen, biochemical, validation set, GST-AP2 beads, flow cytometry (AID 504541;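 active = inhibition above 54%, about 3 SD of non-fluorescent compounds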;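 note: AP2 carries R879A mutation and is captured from E. coli lysate; bead-bound FITC arrestin peptide fluorescence measuring arrestin peptide binding to AP2; 0% = DMSO wells and 100% = excess unlabeled arrestin peptide control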). The note with it: FITC arrestin peptide, at 10 µM, stronger effect = higher value, AP2 beta2 appendage fragment, R879A mutant.
Assay [12] in a line: yeast V-ATPase proton transport modulators, S. cerevisiae, pHLuorin, HTS validation (AID 504600; in the data active = response above about 15%;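 note: plate controls were DMSO for no effect and reference compound for full effect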). The note with it: S. cerevisiae pHLuorin cytosolic pH, at 10 µM, stronger effect = higher value.
Assay [13] has as its system anti-desmoglein-3 scFv antibody binding to human DSG3. Briefly: inhibitors of anti-DSG3 scFv binding to DSG3, pilot screen, biochemical, validation compound set, bead-based, flow cytometry (AID 588368;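 active = binding below the plate cutoff, the plate median minus 3 SD, with a reading above zero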;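 note: signal is the median channel fluorescence of bead-bound GFP antibody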). The note with it: Protein G beads, DSG3-Fc, scFv-GFP binding, at 10 µM, stronger effect = lower value.
Assay [14] is described as follows: inhibitors of fungal efflux pumps CDR1, CDR2, MDR1, pilot screen, validation compound set, multiplex, phenotypic (AID 588506;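 active = efflux inhibition above 0.42, the validation set average plus 4 SD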;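 note: Nile Red retained in cells so higher fluorescence means more efflux inhibition; 0 = negative control wells and 1 = enniatin B 25 µM full block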). The note with it: S. cerevisiae pump-expressing triplex, Nile Red efflux flow cytometry; at 10 µM; stronger effect = higher value; the pumps come from Candida albicans.
The target in assay [15] is ATP-binding cassette sub-family B member 6 (Homo sapiens) (UniProt Q9NP58). As to the kind of experiment: ABCB6 transporter inhibitors, pilot screen, K562-ABCB6 cells, flow cytometry, validation set (AID 588550).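 Note: 0% = DMSO wells and 100% = benzethonium chloride 70 µM positive control.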 The note with it: K562-ABCB6 porphyrin accumulation, 1 h, at 10 µM, stronger effect = higher value.
Assay [16] in a line: promoters of myeloid differentiation in arrested cells, primary screen, cell-based, GFP/MAC1 double positive, flow cytometry, validation set (AID 588685;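 active = differentiation response of at least 50%, scaled between solvent and reference control, from cells with both markers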;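 note: compound exposure lasts four days before antibody staining and flow analysis; 0% = DMSO wells and 100% = 5 µM fulvestrant positive control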). The note with it: ER-HoxA9 marrow cells, stronger effect = higher value, normalized: vehicle 0, fulvestrant 100.

Each structure is given as a SMILES string. Results filed as inconclusive are left out. The source made the active and inactive calls.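 Rule for the calls, unless noted: active = inhibition above the screen-wide mean plus 3 SD, about 51%; inactive = the rest.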

Chain of Beta-adrenergic receptor kinase 1 (Homo sapiens) (P25098 whole entry, looked up): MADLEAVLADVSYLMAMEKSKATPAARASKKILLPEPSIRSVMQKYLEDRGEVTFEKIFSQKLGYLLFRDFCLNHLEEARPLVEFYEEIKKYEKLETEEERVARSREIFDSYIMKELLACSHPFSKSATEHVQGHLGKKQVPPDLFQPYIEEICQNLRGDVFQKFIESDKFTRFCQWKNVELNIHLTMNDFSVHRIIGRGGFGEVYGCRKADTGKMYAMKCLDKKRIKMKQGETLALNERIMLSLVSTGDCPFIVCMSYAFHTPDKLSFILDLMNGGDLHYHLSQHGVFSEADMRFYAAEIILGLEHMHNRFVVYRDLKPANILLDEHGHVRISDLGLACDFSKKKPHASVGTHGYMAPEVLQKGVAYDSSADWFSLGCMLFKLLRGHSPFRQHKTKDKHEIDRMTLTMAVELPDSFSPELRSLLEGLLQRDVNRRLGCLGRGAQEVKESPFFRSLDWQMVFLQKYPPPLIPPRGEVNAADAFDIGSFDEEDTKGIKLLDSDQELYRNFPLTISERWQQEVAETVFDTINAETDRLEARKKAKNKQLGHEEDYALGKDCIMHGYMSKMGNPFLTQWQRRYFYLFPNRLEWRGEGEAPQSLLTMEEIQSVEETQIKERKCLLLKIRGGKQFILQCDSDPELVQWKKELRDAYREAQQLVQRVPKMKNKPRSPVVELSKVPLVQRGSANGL
Chain of ATP-binding cassette sub-family B member 6 (Homo sapiens) (Q9NP58 whole entry, looked up): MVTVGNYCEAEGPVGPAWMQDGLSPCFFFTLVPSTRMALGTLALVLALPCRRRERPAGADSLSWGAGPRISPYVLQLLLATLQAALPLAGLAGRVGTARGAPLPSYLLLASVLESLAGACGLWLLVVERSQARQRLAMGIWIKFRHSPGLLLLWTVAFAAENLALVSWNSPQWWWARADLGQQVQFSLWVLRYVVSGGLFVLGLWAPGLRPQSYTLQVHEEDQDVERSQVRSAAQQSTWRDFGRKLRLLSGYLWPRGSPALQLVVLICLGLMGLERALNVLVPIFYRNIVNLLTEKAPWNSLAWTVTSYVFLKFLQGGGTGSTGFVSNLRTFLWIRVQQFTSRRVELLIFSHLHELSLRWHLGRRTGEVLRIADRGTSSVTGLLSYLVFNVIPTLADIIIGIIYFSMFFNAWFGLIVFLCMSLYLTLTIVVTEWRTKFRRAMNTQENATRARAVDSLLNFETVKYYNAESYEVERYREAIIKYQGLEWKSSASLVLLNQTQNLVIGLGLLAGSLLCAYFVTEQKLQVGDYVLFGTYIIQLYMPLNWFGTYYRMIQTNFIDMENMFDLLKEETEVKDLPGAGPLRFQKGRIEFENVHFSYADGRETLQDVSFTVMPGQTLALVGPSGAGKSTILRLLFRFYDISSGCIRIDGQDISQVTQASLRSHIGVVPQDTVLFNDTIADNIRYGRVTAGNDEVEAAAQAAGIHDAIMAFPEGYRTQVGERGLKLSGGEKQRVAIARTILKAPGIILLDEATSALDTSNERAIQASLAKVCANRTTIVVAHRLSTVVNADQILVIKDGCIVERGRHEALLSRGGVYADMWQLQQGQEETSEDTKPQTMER
Chain of Beta-2 adrenergic receptor (Homo sapiens) (P07550 whole entry, looked up): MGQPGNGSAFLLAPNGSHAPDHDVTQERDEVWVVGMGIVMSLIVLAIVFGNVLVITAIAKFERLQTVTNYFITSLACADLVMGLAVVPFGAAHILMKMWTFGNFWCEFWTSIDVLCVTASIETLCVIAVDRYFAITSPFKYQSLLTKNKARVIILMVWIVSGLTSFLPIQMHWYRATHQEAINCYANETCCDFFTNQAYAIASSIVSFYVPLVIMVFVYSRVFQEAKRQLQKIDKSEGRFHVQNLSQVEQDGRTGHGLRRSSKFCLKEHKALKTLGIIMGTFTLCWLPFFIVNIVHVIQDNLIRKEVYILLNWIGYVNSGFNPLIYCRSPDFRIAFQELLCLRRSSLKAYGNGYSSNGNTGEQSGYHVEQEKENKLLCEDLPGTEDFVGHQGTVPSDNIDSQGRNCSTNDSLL
Chain of AP-2 complex subunit beta (Homo sapiens) (P63010 whole entry, looked up, the tested form may be a part, one chain of several): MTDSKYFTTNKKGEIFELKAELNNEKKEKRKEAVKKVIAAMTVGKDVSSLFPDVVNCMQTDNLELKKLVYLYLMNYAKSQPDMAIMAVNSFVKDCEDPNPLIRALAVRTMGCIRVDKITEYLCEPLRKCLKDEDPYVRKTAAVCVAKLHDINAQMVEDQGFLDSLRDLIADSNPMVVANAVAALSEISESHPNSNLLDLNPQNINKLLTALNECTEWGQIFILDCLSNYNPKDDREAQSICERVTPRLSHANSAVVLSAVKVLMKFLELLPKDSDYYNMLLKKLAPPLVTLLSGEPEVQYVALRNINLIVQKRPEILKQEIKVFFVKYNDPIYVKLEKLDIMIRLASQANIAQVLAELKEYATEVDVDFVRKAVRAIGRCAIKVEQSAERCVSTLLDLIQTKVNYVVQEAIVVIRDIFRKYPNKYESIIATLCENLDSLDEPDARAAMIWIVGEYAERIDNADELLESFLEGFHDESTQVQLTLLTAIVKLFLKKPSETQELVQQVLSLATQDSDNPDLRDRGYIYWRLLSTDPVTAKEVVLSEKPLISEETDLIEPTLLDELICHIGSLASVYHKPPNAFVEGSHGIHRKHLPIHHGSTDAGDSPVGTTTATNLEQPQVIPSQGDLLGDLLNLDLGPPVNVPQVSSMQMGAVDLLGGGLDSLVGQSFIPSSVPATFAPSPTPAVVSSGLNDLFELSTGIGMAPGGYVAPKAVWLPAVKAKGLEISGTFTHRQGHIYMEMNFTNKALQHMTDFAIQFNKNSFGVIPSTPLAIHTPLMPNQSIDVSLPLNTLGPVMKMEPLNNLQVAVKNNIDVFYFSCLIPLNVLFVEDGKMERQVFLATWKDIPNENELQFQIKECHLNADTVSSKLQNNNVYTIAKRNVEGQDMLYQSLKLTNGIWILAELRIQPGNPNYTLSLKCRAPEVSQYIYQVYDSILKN
Chain of Integrin beta-1 (Homo sapiens) + Integrin alpha-4 (Homo sapiens) (P05556 whole entry, looked up): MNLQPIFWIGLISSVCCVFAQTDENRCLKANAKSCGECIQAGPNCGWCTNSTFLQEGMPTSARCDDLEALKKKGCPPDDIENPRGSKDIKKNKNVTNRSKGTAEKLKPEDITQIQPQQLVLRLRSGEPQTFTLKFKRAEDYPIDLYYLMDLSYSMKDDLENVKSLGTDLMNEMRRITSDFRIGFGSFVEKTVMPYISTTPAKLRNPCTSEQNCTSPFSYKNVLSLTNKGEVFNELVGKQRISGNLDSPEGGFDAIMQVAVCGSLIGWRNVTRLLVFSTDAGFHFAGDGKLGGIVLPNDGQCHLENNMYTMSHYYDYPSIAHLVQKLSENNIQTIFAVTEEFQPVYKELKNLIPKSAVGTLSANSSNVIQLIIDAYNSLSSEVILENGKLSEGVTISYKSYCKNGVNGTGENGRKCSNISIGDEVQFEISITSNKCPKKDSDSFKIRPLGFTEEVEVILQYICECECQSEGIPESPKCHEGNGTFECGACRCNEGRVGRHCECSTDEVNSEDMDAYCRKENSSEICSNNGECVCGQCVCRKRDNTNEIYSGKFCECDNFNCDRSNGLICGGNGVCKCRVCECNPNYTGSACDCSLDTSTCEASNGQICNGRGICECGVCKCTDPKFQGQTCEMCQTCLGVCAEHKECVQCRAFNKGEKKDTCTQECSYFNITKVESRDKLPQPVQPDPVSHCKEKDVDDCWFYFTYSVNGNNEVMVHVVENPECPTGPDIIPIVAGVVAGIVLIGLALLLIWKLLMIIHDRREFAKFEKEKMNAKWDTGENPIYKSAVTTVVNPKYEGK
Chain of Integrin beta-1 (Homo sapiens) + Integrin alpha-4 (Homo sapiens) (P13612 whole entry, looked up): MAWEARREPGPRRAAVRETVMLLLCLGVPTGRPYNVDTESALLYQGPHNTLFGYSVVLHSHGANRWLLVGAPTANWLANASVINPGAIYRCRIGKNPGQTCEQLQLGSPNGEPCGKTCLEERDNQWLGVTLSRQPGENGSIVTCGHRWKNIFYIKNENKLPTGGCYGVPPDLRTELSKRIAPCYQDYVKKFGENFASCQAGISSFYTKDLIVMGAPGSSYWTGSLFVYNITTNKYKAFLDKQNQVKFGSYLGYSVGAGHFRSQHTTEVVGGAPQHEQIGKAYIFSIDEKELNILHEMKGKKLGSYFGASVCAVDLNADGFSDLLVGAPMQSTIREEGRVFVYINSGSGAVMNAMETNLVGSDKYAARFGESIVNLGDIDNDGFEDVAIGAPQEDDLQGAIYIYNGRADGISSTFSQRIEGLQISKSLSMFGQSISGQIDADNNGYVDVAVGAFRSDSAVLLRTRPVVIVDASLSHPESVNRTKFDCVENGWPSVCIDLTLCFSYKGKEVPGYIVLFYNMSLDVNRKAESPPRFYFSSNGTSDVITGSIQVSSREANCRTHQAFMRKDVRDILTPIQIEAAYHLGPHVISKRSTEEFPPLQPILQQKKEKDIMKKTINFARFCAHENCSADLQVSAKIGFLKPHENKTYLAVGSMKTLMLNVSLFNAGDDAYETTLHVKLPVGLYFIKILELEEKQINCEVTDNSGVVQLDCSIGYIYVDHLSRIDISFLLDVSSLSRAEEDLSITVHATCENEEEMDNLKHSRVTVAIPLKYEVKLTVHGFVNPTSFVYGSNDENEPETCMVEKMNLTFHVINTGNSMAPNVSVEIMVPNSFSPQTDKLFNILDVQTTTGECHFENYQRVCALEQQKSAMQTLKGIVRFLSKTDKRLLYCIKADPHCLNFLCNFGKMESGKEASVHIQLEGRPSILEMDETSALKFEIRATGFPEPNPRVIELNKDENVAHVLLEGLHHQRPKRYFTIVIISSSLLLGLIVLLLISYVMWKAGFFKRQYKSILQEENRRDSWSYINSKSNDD

Broadly, the inhibition is the drop in the measured response relative to a control, in per cent. Regarding `Cc1ccc(C(=O)O)cc1NC(=O)c1cccs1`, the percent of DMSO control GFP in assay [1] is 100% (inactive). Moreover, the GFP response vs DMSO in [2] is 107% (inactive); in assay [4], 99.4% (inactive). In addition, in [3], the percent response of DMSO control is 99.3% (inactive). Further, in assay [5], the GFP response, % of DMSO is 98.6% (inactive). In assay [6], this compound registered a double positive events of 64.1%. The vesicle binding response in [6] is 206% (inactive). In addition, the results for the inhibition in [7], in assay [11] and in [15] were -17.5% (inactive), -1.98% (inactive) and 10% (inactive), respectively. The superoxide response (% of plate) in assay [8] is 109% (inactive). Moreover, the aptamer binding inhibition in [9] is 8% (inactive). In addition, the response in [10] is 4.14% (inactive); in [12], -0.65% (inactive). In assay [13], the binding (% of control) was 100% (inactive). Also, the efflux inhibition (fraction of control) in [14] is 0.04 (inactive). In assay [16], the differentiation response was 0.41% (inactive).

`CC(C)COCC1CC2(CC(C)(c3csc(N)n3)OC2=O)C(=O)O1` (stereo not given): in [1], the percent of DMSO control GFP is 105% (inactive). In addition, the GFP response vs DMSO is 97.2% (inactive) in assay [2] and 84.8% (inactive) in [4]. Moreover, the percent response of DMSO control in assay [3] is 102% (inactive). Besides, the GFP response, % of DMSO in assay [5] was 102% (inactive). Also, the double positive events in assay [6] is 60.8%. Moreover, the vesicle binding response in assay [6] was 78.1% (inactive). The values for the inhibition in assay [7], in assay [11] and in assay [15] were -9.79% (inactive), 0.87% (inactive) and -16% (inactive), respectively. Besides, the superoxide response (% of plate) in [8] was 93% (inactive). Moreover, in assay [9], the aptamer binding inhibition was 5% (inactive). For the same compound, the response in assay [10] is -1.1% (inactive); in assay [12], -4.21% (inactive). Further, in [13], the binding (% of control) was 94% (inactive). For the same compound, the efflux inhibition (fraction of control) in [14] was 0.14 (inactive). Moreover, in assay [16], the differentiation response was -4.64% (inactive).

For the compound `COc1cc2c(cc1OC)C(c1ccc(-c3cc(Cl)ccc3Cl)o1)=NCC2`, in assay [1], the percent of DMSO control GFP is 102% (inactive). Also, the GFP response vs DMSO was 109% (inactive) in assay [2] and 75.2% (inactive) in assay [4]. The percent response of DMSO control in assay [3] is 101% (inactive). Further, the GFP response, % of DMSO in [5] is 79.3% (inactive). In assay [6], this compound showed a double positive events of 59.5%. For the same compound, the vesicle binding response in assay [6] is 228% (inactive). In addition, the inhibition was -53.7% (inactive) in assay [7], 17.6% (inactive) in assay [11] and 3% (inactive) in [15]. Further, in assay [8], the superoxide response (% of plate) was 97.5% (inactive). In [9], the aptamer binding inhibition is 5% (inactive). In addition, the response in assay [10] was 60.6% (active); in [12], 2.96% (inactive). Besides, in assay [13], the binding (% of control) is 101% (inactive). Also, the efflux inhibition (fraction of control) in assay [14] is 0.3 (inactive). Also, the differentiation response in [16] was -26.4% (inactive).

In the case of `CN1C(C(=O)Nc2ccccn2)=C(O)c2ccccc2S1(=O)=O`, in assay [1], the percent of DMSO control GFP was 101% (inactive). Also, the GFP response vs DMSO in [2] was 103% (inactive); in assay [4], 106% (inactive). The percent response of DMSO control in assay [3] is 86.1% (inactive). Further, in [5], the GFP response, % of DMSO is 97.6% (inactive). In addition, in [6], the double positive events was 63.2%. Moreover, in [6], the vesicle binding response was 383% (inactive). Besides, the inhibition was -13.9% (inactive) in assay [7], -12.3% (inactive) in assay [11] and 26% (inactive) in assay [15]. Besides, in assay [8], the superoxide response (% of plate) was 104% (inactive). The aptamer binding inhibition in [9] was 1% (inactive). Further, the response is -12.3% (inactive) in assay [10] and -0.85% (inactive) in assay [12]. In addition, the binding (% of control) in [13] is 100% (inactive). For the same compound, the efflux inhibition (fraction of control) in [14] was -0.07 (inactive). The differentiation response in assay [16] is 14.9% (inactive).

On to `O=C1CCCC(=O)C1=Cc1c[nH]c2ccccc12`, for which the percent of DMSO control GFP in assay [1] is 97.9% (inactive). Further, the results for the GFP response vs DMSO in assay [2] and in assay [4] were 102% (inactive) and 112% (inactive), respectively. For the same compound, the percent response of DMSO control in assay [3] is 95.1% (inactive). Further, the GFP response, % of DMSO in [5] was 106% (inactive). In [6], this compound had a double positive events of 62%. Besides, in [6], the vesicle binding response was 226% (inactive). For the same compound, the inhibition is 9.95% (inactive) in [7], 7.17% (inactive) in assay [11] and -6% (inactive) in [15]. Besides, in assay [8], the superoxide response (% of plate) is 108% (inactive). Moreover, in [9], the aptamer binding inhibition is 3% (inactive). In addition, the figures for the response in assay [10] and in assay [12] were 28.4% (inactive) and 5.91% (inactive), respectively. Also, the binding (% of control) in assay [13] was 98.5% (inactive). For the same compound, in [14], the efflux inhibition (fraction of control) is 0 (inactive). Moreover, the differentiation response in assay [16] is 5.85% (inactive).
